# Values joined by “and” are separate entries in the source; they are usually repeats but may differ in a detail not shown here. Equal entries are not always repeated. About 3,100 (0.86%) of roughly 360,000 compounds were called active. For the sample, actives were picked, then their nearest neighbours and some compounds at random. Unmarked numbers belong to inactive results.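 The calls were made as follows: active = at least 50% inhibition at 5 µM, scaled per plate between neutral and stimulator controls; inactive = the rest.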
# Test: NF-kB reporter blockers in CF airway cells – cell-based, GFP fluorescence, uHTS, primary screen (AID 588850);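 also: PAF is a Pseudomonas aeruginosa culture filtrate used as stimulus; plate controls were PAF-stimulated DMSO wells for no effect and unstimulated DMSO wells for full effect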
# Conditions: KKLEB NF-kB-GFP reporter, PAF-induced, GFP fluorescence overnight; at 5 µM; stronger effect = higher value
row,SMILES,inhibition
1,CC(C)CC1(C(=O)NCc2ccccn2)C=CCN1C(=O)c1ccccc1 (configuration not stated),-3.1%
2,Cc1ccc(C)c(NC(CC(=O)c2ccccc2)C(=O)OCC(=O)c2cccs2)c1 (configuration not stated),-4.5%
3,O=C(Nn1cc(C(=O)N2CCN(c3ccccc3F)CC2)c2ccccc2c1=O)c1cnccn1,-8.3%
4,CC(=O)c1cccc(-c2cnc3c(NC=O)cc(-c4ccc(N5CCN(C)CC5)cc4)cn23)c1,22.9%
5,CCNC(=O)CC1C(=O)N(c2ccc(F)cc2)C(=O)N1Cc1cccs1 (configuration not stated),-17.2%
6,COCCN(C(=O)CCC(=O)Nc1ccccn1)C(C(=O)NCCC(C)C)c1ccc(OC)cc1 (configuration not stated),-7.9%
7,CCOC(=O)c1c(C)oc2cc(Br)c(OCC(N)=O)cc12,-3.8%
8,CCC1=C(OC(=O)N(CC)CC)N2C(=O)OC(=NCC3CC3)[C@]2(C)[C@H]2C1=CC[C@H]1C(=O)N(CC(=O)OC)C(=O)[C@H]12,7.9%
9,COc1cccc(C(=O)Nc2nnc(S(=O)(=O)N3CCOCC3)s2)c1,-7.5%
10,CCOC(=O)N1CCN(C(=O)c2nn(-c3ccc(C)cc3)c(=O)c3c2c2ccccc2n3C)CC1,-7.7%
11,Cc1cc(OCCCC(=O)Nc2cc(S(=O)(=O)N3CCOCC3)ccc2N2CCOCC2)ccc1Cl,7.1%
12,Cc1ccc(S(=O)(=O)Nc2ccc(F)c(S(=O)(=O)N3CCOCC3)c2)cc1,-4.8%
13,Cc1cc2nc(-c3ccc(Cl)cc3)c(Cc3cccc(F)c3)n2c(C)c1Br,17.5%
14,O=S(=O)(c1cccc(C(F)(F)F)c1)N1c2ccccc2-n2cccc2C1c1cccnc1 (configuration not stated),13.5%
15,CCN(CC)S(=O)(=O)c1ccc2c3c(cccc13)C(=O)S2,54.1% (active)
16,CCCN(CCC)C(=S)Nc1cc(C(=O)OC)ccc1C(=O)OC,10.8%
17,COc1ccc(CNC(=O)C(c2ccc(O)cc2)N(Cc2ccco2)C(=O)c2snc(C(N)=O)c2N)cc1 (configuration not stated),80.2% (active)
18,O=C(COc1ccc(S(=O)(=O)N2CCOCC2)cc1Cl)N1CCOCC1,1.5%
19,Cc1cccc(-n2ncc(Cl)c(Cl)c2=O)c1,85.5% (active)
20,CCOC(=O)N1CCN(S(=O)(=O)c2ccc3c(c2)C(C)C(=O)N3)CC1 (configuration not stated),-4%
21,N#C/C=C1\Sc2ccccc2C(=O)N1CC(=O)N1CCN(S(=O)(=O)c2ccccc2)CC1,8.2%
22,OC[C@@H]1CN(Cc2ccc(-c3ccccc3)cc2)C[C@H](n2cnc3c(NC4CCCC4)ncnc32)O1,-0.3%
23,CCN(CC(=O)NCc1cccs1)C(=O)/C=C/c1ccc(C)cc1,-8.4%

row,SMILES,inhibition
1,CCCCC(CC)CNCc1cccn1CCN1CCOCC1 (configuration not stated),-18.7%
2,CCOC(=O)C(C(=O)c1ccccc1)C(c1ccccc1)c1nccc2ccccc12 (configuration not stated),50.6% (active)
3,COc1ccc(CNC(=O)/C(C#N)=C/c2cccc(OC)c2OC)cc1,59.3% (active)
4,Cc1cccc(CN2CCC(CNC(=O)Nc3ccc(F)c(Cl)c3)CC2)c1,-7.6%
5,CN(CC(=O)NNC(=O)CNC(=O)c1ccccc1Cl)S(=O)(=O)c1ccc(Cl)cc1,60.5% (active)
6,O=C(Nc1cccc2ccccc12)c1[nH]c(-c2ccccc2)c2c1C(=O)N(C1CC1)C2=O,63.7% (active)
7,Oc1cccc2cc(-c3ccncc3)cnc12,13.6%
8,COc1ccc(-c2cc(C(=O)NCCCN3CCCC3=O)c3ccccc3n2)cc1OC,-14%
9,Cc1ncc(CC(=O)n2cc(C(=O)c3cc(Cl)ccc3O)cn2)s1,60.8% (active)
10,CN(CC(=O)NCCc1ccccn1)S(=O)(=O)c1ccc(Cl)cc1,-8%
11,COc1cccc(CC(=NO)c2cccc(OC)c2)c1,11.3%
12,COc1ccc(Cl)cc1NS(=O)(=O)c1cccc(C(=O)NCC2CCCO2)c1 (configuration not stated),-16.2%
13,OCCNc1nc(Nc2ccc(Cl)c(Cl)c2)nc2ccccc12,87.5% (active)
14,O=C(/C=C/Sc1ncn[nH]1)c1ccc(Cl)cc1,42.7%
15,O=Cc1c(NCCc2cccc(F)c2)c2ccccc2[nH]c1=O,5%
16,COc1ccccc1CC(NC(C)=O)C(=O)NC1CCN(C(=O)Nc2ccccc2Cl)CC1 (configuration not stated),2.1%
17,Cc1ccc(S(=O)(=O)/N=C2\C=C(NS(=O)(=O)c3ccc(C)cc3)C(=O)c3ccccc32)cc1,68.9% (active)
18,COc1cc(/C=N/Nc2ccc(C)cc2)cc(Br)c1O,-27.2%
19,CCN(CC)S(=O)(=O)c1ccc2[nH]c(=O)cc(C(=O)N(C)C3CCS(=O)(=O)C3)c2c1 (configuration not stated),-1.3%
20,Cc1nnc(SCCCCSc2nnc(C)c(=O)[nH]2)[nH]c1=O,6.2%
21,CN(C)/C=C/c1c(C#N)c(=O)ncn1Cc1ccccc1,-10.4%
22,O=C(CNS(=O)(=O)c1cccc(C(F)(F)F)c1)Nc1ccccc1F,-4.7%
23,CCOP(=O)(OCC)C(Cc1ccccc1)N=C(c1ccccc1)c1ccccc1 (configuration not stated),2.4%

row,SMILES,inhibition
1,C#Cc1cc(N2CCN(C(=O)c3ccoc3)CC2)n2nc(-c3cccc(Cl)c3)cc2n1,64.7% (active)
2,C=CCN1C(=O)C(Cc2ccc(OCC)cc2)SC1=Nc1ccc(C(=O)O)cc1 (configuration not stated),4.1%
3,O=C(Nc1ccc(C(=O)N2CCOCC2)cc1)Nc1cccc(C(F)(F)F)c1,55.4% (active)
4,Cc1ccc(S(=O)(=O)N2C3C=CC(C3)C2C(=O)O)cc1 (configuration not stated),1.4%
5,NNc1cccc(C=Cc2ccccc2)cc1=O,3.8%
6,NC(=S)c1ccc(C(N)=S)o1,14.6%
7,CCCCCC(=O)N1C[C@H](O)[C@@H](n2cc(COC(=O)c3ccccc3)nn2)C[C@@H]1c1ccc(C)cc1,-3.3%
8,CCCCn1c(N)c(N(CC(C)C)C(=O)c2ccc(-n3c(C)ccc3C)cc2)c(=O)[nH]c1=O,14.1%
9,COc1ccc(NC(=O)/C(C#N)=C\c2cc(OC)c(OCc3ccc(C(=O)O)cc3)cc2Br)cc1,-82.3%
10,O=c1ccc2c(-c3ccccc3S(=O)(=O)O)c3ccc(O)c(O)c3oc-2c1O,22%
11,O=C(/C=C/c1ccc(Cl)c([N+](=O)[O-])c1)c1ccc(O)cc1,66.4% (active)
12,CN(CC(=O)NCC(c1ccccc1)N1CCCC1)S(=O)(=O)c1ccc(Cl)cc1 (configuration not stated),-5.7%
13,N#CC1(Nc2ccc(-c3ccc(Cl)cc3)cc2)CCCC1,-34.4%
14,O=C(CSc1nc(C2CC2)nc2ccccc12)Nc1ccc2c(c1)OCCO2,42.7%
15,Oc1c(Cl)cc(Cl)c(Cl)c1Cc1c(O)c(Cl)cc(Cl)c1Cl,65.4% (active)
16,CCC(=O)N(Cc1cc2ccccc2[nH]c1=O)c1ccc(OC)cc1,-0.6%
17,CC(C)NS(=O)(=O)c1ccc(CCC(=O)N2CCOCC2)cc1,5%
18,Oc1ccc(Br)cc1/C=N/Nc1ccccn1,107% (active)
19,CCN(Cc1ccccc1)C(=O)CCS(=O)(=O)c1ccc2c(c1)oc(=O)n2C,-2.4%
20,O=C(O)c1cc(S(=O)(=O)N(Cc2ccccc2)c2cccc(C(F)(F)F)c2)ccc1Cl,-4.7%
21,C=CCN1C=C(C(=O)c2ccccc2)C(=O)CC1,3.5%
22,COc1cc(C2CC(=O)Oc3cc(OC)c(OC)c(OC)c32)cc(OC)c1OC (configuration not stated),-6.8%
23,Cc1cccc(NC(=O)c2nc(S(=O)(=O)Cc3ccccc3)ncc2Cl)c1,89.1% (active)

row,SMILES,inhibition
1,CC(C)C[C@H]1CNC(=S)N1C[C@H]1CCCN1C[C@H](Cc1ccc(O)cc1)N1C[C@H](Cc2ccc(O)cc2)N(CC2CCCCC2)C1=S,65.6% (active)
2,CCN(C(=O)c1ccc(Br)cc1)c1ccccc1,21.8%
3,O=C(CSc1ccccc1)Nc1nnc(/C=C/c2ccccc2)s1,22.7%
4,CC(C)CC1C(=O)N(Cc2cn(Cc3ccco3)nn2)CCS(=O)(=O)N1Cc1ccc(-c2ccc(Cl)c(Cl)c2)cc1 (configuration not stated),66.8% (active)
5,Nc1c(-c2ccc(F)cc2)cnn1C1CCS(=O)(=O)C1 (configuration not stated),-5.8%
6,Cc1ccc(NC(=O)CN(C)C(=O)COC(=O)c2nccnc2N)cc1,-12.4%
7,Cc1sc2nc(CC(N)=O)[nH]c(=O)c2c1-c1ccccc1,-3.2%
8,O=C(Nc1nnc(S(=O)(=O)N2CCOCC2)s1)c1cccc(Br)c1,13%
9,CCNC(=O)C1CCCN(C(=O)c2cc(F)ccc2C)CC1 (configuration not stated),-17.2%
10,Cn1c(=O)c2c(ncn2CC(=O)N/N=C/c2cn[nH]c2-c2ccc(F)cc2)n(C)c1=O,-32.9%
11,CN(CCc1ccccn1)S(=O)(=O)c1ccc2c3c(cccc13)C(=O)N2,5.4%
12,Cc1ccsc1C(=O)NC1CCCCC1C (configuration not stated),6.2%
13,CN1CCN(c2cc(=O)n(-c3ccc(Cl)cc3)c(=O)[nH]2)CC1,16.6%
14,O=C(Cc1ccc(Cl)c(Cl)c1)Nc1ccc(SC(F)F)cc1,60.8% (active)
15,CC(=O)c1ccc(N2CCN(S(=O)(=O)c3c(C)[nH]c(=O)[nH]c3=O)CC2)cc1,13.2%
16,Cc1c(Cl)cccc1NC(=O)Nc1ccc(C(=O)N2CCCC2)cc1,3.8%
17,COc1ccc(-c2cc(C(=O)n3cnc4ccccc43)c3ccccc3n2)cc1,5.5%
18,O=C(COc1ccc([N+](=O)[O-])cc1)Nc1cccc(C(=O)Nc2ccccc2C(=O)O)c1,-36%
19,CC(=O)Nc1ccc(SCC(=O)NC(=O)c2ccc(Cl)cc2)cc1,-19.2%
20,CCCCn1c(N)c(N(CC(C)C)C(=O)c2ccc(Br)o2)c(=O)[nH]c1=O,-29%
21,O=c1[nH]c(CCl)nc2cc(-c3ccc(Cl)cc3)sc12,7.1%
22,COc1cc(NC(=O)c2cncc(-c3ccc(C#N)cc3)c2)cc(C(=O)Nc2cccc(C(F)(F)F)c2)c1,-39% and -21.4%
23,O=C(O)c1ccc2c(=O)n3c(nc2c1)/C(=C/c1ccc(Cl)c([N+](=O)[O-])c1)CC3,-4%

# Reference: PubChem BioAssay AID588850 (Sanford-Burnham Center for Chemical Genomics, 2011)
